# According to article PMC4552634, “A New Set of Chemical Starting Points with Plasmodium falciparum Transmission-Blocking Potential for Antimalarial Drug Discovery” (PLoS ONE, 2015):
# Hit rate of the full screen: of about 13,000 compounds, about 3,200 (25%) showed an effect of 50% or more. Some of the results follow.
# Tested on: P. falciparum stage V gametocytes
# Design: BacTiter-Glo ATP luminescence viability of purified stage V gametocytes in 384-well plates, per cent inhibition versus DMSO
# Conditions: 48 h, 5 µM; inhibitor
row,Structure (SMILES),% Inhibition
1,C(=N\Nc1nccc2sc(-c3ccccc3)cc12)/c1cccnc1 [TCMDC-135190],-94.18%
2,CN1CCN(c2ccc(CNc3ccc4ncc(-c5cccc(OC(F)(F)F)c5)n4n3)cc2)CC1 [TCMDC-136690],11.23%
3,O=c1ccc(CNc2nc(NCCc3ccccc3)nc3cc(Cl)ccc23)c[nH]1 [TCMDC-136510],52.65%
4,OCCN1CCN(Cc2ccc(-c3ccc(-c4nc5ccc(C(F)(F)F)cc5[nH]4)s3)cc2)CC1 [TCMDC-133034],6.44%
5,COc1cccc(C(=O)Nc2ccc(-c3nc4ccccc4[nH]3)cc2)c1 [TCMDC-124429],5.991%
6,COc1cc2c(=O)c(Cc3ccc(Cl)cc3)c(C)[nH]c2cc1F [TCMDC-137280],22.18%
7,CCNc1cc(C(=O)N[C@@H](Cc2ccccc2)[C@H](O)CNCc2cccc(-c3cncnc3)c2)cc(N2CCCC2=O)c1 [TCMDC-141687],18.59%
8,CCC(CC)NCc1c(O)ccc2c(CNC(CC)CC)c(O)ccc12 [TCMDC-137581],-56.22%
9,CC(C)c1ccc(NC(=S)NN=Cc2ccccn2)cc1 [TCMDC-125520],108.1%
10,CC(Sc1nc2sccc2c(=O)n1C)C(=O)Nc1ccc2c(c1)OCO2 (stereo not drawn) [TCMDC-125026],100.7%
11,O=C(/C=C/c1ccc(Cl)c(Cl)c1)NCCCCCCN1CCN(C(=O)Nc2ccc(F)c(Cl)c2)CC1 [TCMDC-135833],-83.03%
12,CC(C)(CNC(=O)[C@@H]1CCCN(CCOc2ccc(F)c(F)c2)C1)c1nc(-c2ccc(Cl)c(O)c2)c(-c2ccncc2)[nH]1 [TCMDC-141137],11.15%
13,COc1cc(CS(C)(=O)=O)ccc1Nc1nccc(-c2c(-c3cccc(NC(=O)c4c(F)cccc4F)c3)nn3ccccc23)n1 [TCMDC-135792],-6.854%
14,O=C(Nc1ccsc1)Nc1cccc(-c2cccc(-c3nc4ccc(C(F)(F)F)cc4[nH]3)c2)c1 [TCMDC-133214],-52.37%
15,Cn1c2c(c3ccccc31)CN(CCC1(c3ccc(Cl)c(Cl)c3)CN(C(=O)Cc3ccccc3)CCO1)CC2 (stereo not drawn) [TCMDC-135563],32.52%
16,CCCCCCNC(=O)C1Cc2c([nH]c3ccc(C)cc23)C2(CCN(Cc3ccccc3)CC2)N1 (stereo not drawn) [TCMDC-141091],29.77%
17,CCCN(CCC)C(=O)c1cc(C(=O)N[C@@H](Cc2ccccc2)[C@H](O)CNC2CC2)cc(N2CCCCS2(=O)=O)c1 [TCMDC-138892],8.102%
18,CCOc1ccc(C(C)NC(=O)C2COc3ccccc3O2)cc1OCC (stereo not drawn) [TCMDC-125018],78.92%
19,CCCCc1cc(NCc2ccncc2)nc(Nc2ccc(C)cc2)n1 [TCMDC-134000],-5.693%
20,N=c1c(C(=O)NCc2ccccc2)cc2c(=O)n3ccccc3nc2n1CCc1ccccc1 [TCMDC-124378],0.2894%
21,C/C=C1/CN2CC[C@H]1C[C@H]2[C@H](O)c1ccnc2ccc(O)cc12 [TCMDC-138167],19.07%

row,Structure (SMILES),% Inhibition
1,CN1CCC(NCc2cccc(-c3ccc(S(=O)(=O)NCc4ccccc4)cc3)c2)CC1 [TCMDC-132213],49.72%
2,CC(C)c1ccc(NC(=O)c2ccc(C(=O)NC3CCN(CC4CCCCC4)C3)cc2)cc1 (stereo not drawn) [TCMDC-136743],-27.55%
3,CC(C)(C)c1ccc(NC(=O)c2ccc(CN3CCCN(Cc4ccc(F)cc4)CC3)cc2)cc1 [TCMDC-136435],-15.47%
4,COC(=O)c1ccc(OCC(C)NCC(O)c2cccc(C(F)(F)F)c2)cc1 (stereo not drawn) [TCMDC-131464],25.27%
5,C=CCn1c(C)cc(C(=O)COc2ccc(S(=O)(=O)N3CCOCC3)cc2[N+](=O)[O-])c1C [TCMDC-124326],33.1%
6,CN(C)CCCN1CCN(C(=O)c2cc3cc(-c4ccccc4)ccc3n2S(=O)(=O)c2ccccc2)CC1 [TCMDC-139103],17.27%
7,COc1ccc(C#Cc2ccc(-c3c(C)[nH]c(C)c(Cl)c3=O)cc2)cc1 [TCMDC-135655],67.24%
8,O=C(NCCc1ccccc1)N(Cc1cccc(-c2ccc(CNCCc3ccccc3)cc2)c1)C1CCN(Cc2ccccc2)CC1 [TCMDC-140617],94.88%
9,O=C(/C=C/c1ccc(Cl)c(Cl)c1)NCCCCCN1CCC(C(=O)Nc2ccc(F)c(Cl)c2)CC1 [TCMDC-136112],0.5724%
10,Cc1cccc(NC(=O)c2cnc(N3CCN(c4ccncc4)CC3)c(Cl)c2)c1 [TCMDC-134625],39.85%
11,Nc1nc(N)c2c(Sc3ccc(F)cc3)cccc2n1 [TCMDC-137179],36.57%
12,CC(C)(Cc1ccc(Cl)cc1)NCCCCCCNCCc1ccc(O)c(O)c1 [TCMDC-131277],114.6%
13,Nc1ccnc(N2CCC(CCOc3cc(C(F)(F)F)nc4c(C(F)(F)F)cccc34)CC2)c1 [TCMDC-141364],15.98%
14,O=C(Cn1c(CCc2cccc(F)c2F)nc(=O)c2ccccc21)N(CCCN1CCCCC1)Cc1ccc(-c2ccc(C(F)(F)F)cc2)cc1 [TCMDC-141053],101.4%
15,CCCCCCOc1ccc(C(=O)NCCCC2CCN(CCCCCNC(=O)C=Cc3ccc(Cl)c(Cl)c3)CC2)cc1 [TCMDC-139575],7.423%
16,CNc1ccc(CNCc2cccc(-c3ccc(-c4nc5ccccc5[nH]4)s3)c2)cc1.O=C(O)C(F)(F)F [TCMDC-132977],-37.37%
17,Fc1cccc(CNc2ncc(-c3ccsc3)c(-c3nccs3)n2)c1 [TCMDC-125374],21.86%
18,O=C(/C=C/c1ccc(-c2nc3ccc(Cl)cc3[nH]2)cc1)NCc1cccc(F)c1 [TCMDC-140444],-5.382%
19,Cc1nn(-c2ccc(Cl)cc2)c2[nH]c(CN3CCN(c4cccc(Cl)c4)CC3)cc(=O)c12 [TCMDC-124869],23.11%
20,CCCC(N)C(=O)NC1CCN(c2c(F)c(N)c3c(=O)c(C(=O)O)cn4c3c2Oc2ccccc2-4)C1 (stereo not drawn) [TCMDC-125701],40.26%
21,CN(Cc1cccc(O)c1)C1CCN(c2cc(NC(=O)c3cccc(F)c3)ccn2)CC1 [TCMDC-134962],-30.72%

row,Structure (SMILES),% Inhibition
1,CC1CCCC(NC(=O)CCOc2ccccc2)C1 (stereo not drawn) [TCMDC-139363],13.69%
2,Oc1ccc(CCNCCCCCCNCCc2ccc(Br)cc2)cc1O [TCMDC-131263],95.59%
3,O=C(Nc1ccccc1)N(Cc1ccc(-c2ccc(CNCc3ccc4c(c3)OCO4)cc2)cc1)C1CCN(Cc2ccccc2)CC1 [TCMDC-140604],20.36%
4,Cc1ccc(-c2noc(COc3ccccc3C(=O)NC3CCCC3)n2)cc1 [TCMDC-124748],47.39%
5,O=C(Nc1cccc(C(F)(F)F)c1)Nc1nc2ccc([N+](=O)[O-])cc2s1 [TCMDC-123631],27.05%
6,COc1cc(-n2c(CN3CCCC3)nc3cc(-c4ccc(Cl)cc4)sc3c2=O)ccc1OCCN1CCCC1 [TCMDC-135298],36.8%
7,Cc1noc(C)c1-c1ccc2c(Nc3cccc4c3-c3ccccc3C4=O)c(C(=O)NCc3ccccc3I)cnc2c1 [TCMDC-136308],93.19%
8,CCOC(=O)c1ccc(N2CCN(c3cc(Cl)ccc3C)CC2)c(NC(=O)Nc2ccc(Cl)c(Cl)c2)c1 [TCMDC-124007],-37.8%
9,COc1cc2nc(N3CC(C)N(C(=O)Cc4ccc(-c5ccccc5)cc4)C(C)C3)nc(N)c2cc1OC (stereo not drawn) [TCMDC-138153],71.85%
10,Cc1c(C(=O)C2CC2CN2CCC(N3CCCCC3)CC2)sc2ccccc12 (stereo not drawn) [TCMDC-132576],19.76%
11,COc1ccc2nccc([C@@H](O)CN3CCC(NC(=O)C(=O)c4c[nH]c5c(C)cccc45)CC3)c2c1 [TCMDC-141107],-28.63%
12,Cc1cc(OCCCN2CCC(NS(=O)(=O)c3ccc(Cl)c(Cl)c3)C2)c2ccccc2n1 (stereo not drawn) [TCMDC-136282],-6.813%
13,CC1=C(C(=O)Nc2cc3cn[nH]c3cc2F)C(c2cccc(NS(C)(=O)=O)c2)CC(=O)N1 (stereo not drawn) [TCMDC-136177],35.05%
14,COc1ccc(Cl)cc1NC(=O)Nc1ccnc2ccccc12 [TCMDC-139457],13.69%
15,CCCCNC(=O)c1cc(CNC2CCCCC2)ccc1-c1cccc(CNCc2ccc(-c3ccccc3)cc2)c1 [TCMDC-139614],92.13%
16,O=C(Nc1ccccc1)c1cnc[nH]1 [TCMDC-123941],-10.44%
17,Cc1[nH]c(C)c(-c2ccc(Oc3ccc(Cl)c(Cl)c3)cc2)c(=O)c1Cl [TCMDC-137396],73.66%
18,COc1ccc2ccc(OC)c(CNCCCCCCNCc3c(OC)ccc4ccc(OC)cc34)c2c1 [TCMDC-137796],140.1%
19,CC(C)(CNC(=O)C1CCN(CCOc2ccc(Cl)cc2)CC1)c1nc(-c2ccc(Cl)c(O)c2)c(-c2ccncc2)[nH]1 [TCMDC-141124],-30.29%
20,COc1ccc2nccc(N3CCC(NCCNCc4cc5c(cn4)OCCO5)C3)c2n1 (stereo not drawn) [TCMDC-134650],71.62%
21,NC(=O)c1ccc(NCC(=O)Nc2cccc(-c3cccc(-c4nc5ccc(F)cc5[nH]4)c3)c2)cc1 [TCMDC-132163],90.29%
